Test results taken from PubChem BioAssay AID1159580 (chemical genetic matrix, 2015).
In all, about 5,500 compounds went through this assay and about 2,000 (36%) were called active. Roughly 18% stayed inconclusive and do not appear here. No stated cut-off is given here; in the data, active means normalized growth mostly below about 0.91 (no sharp cut-off); inconclusive means no clear call, values can overlap the other calls; inactive means mostly above about 0.92. Some of the results follow.

Test: chemical genetic growth profiling, strain panel (AID 1159580);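 further: tested at 20 µM; growth read once vehicle control cultures reached saturation at 30 °C; 1 = growth at the plate median or of vehicle wells; lower values mean less growth of the strain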
Conditions: growth OD

Measured: normalized growth

C[C@@H](CO)NC(=O)C1C=C2c3cccc4[nH]cc(c34)C[C@H]2N(C)C1 (some centres not stated)
inactive: S. cerevisiae deletion strains, locus YJR075W, strain HOC1, active compounds read low 1.03 | S. cerevisiae deletion strains, locus YKL009W, strain mrt4, active compounds read low 0.976 | S. cerevisiae deletion strains, locus YKL068W, active compounds read low 0.993 | S. cerevisiae deletion strains, locus YKL085W, strain MDH1 (second series), active compounds read low 0.982 | S. cerevisiae deletion strains, locus YKL085W, strain MDH1, active compounds read low 0.982 | S. cerevisiae deletion strains, locus YKL160W, strain elf1, active compounds read low 1.04 | S. cerevisiae deletion strains, locus YKL190W, strain CNB1, active compounds read low 1.01 | S. cerevisiae deletion strains, locus YKR001C, strain vps1, active compounds read low 0.997 | S. cerevisiae deletion strains, locus YKR026C, strain gcn3, active compounds read low 1.01 | S. cerevisiae deletion strains, locus YKR091W, strain srl3, active compounds read low 1.01 | S. cerevisiae deletion strains, locus YLL001W, strain dnm1, active compounds read low 1.04 | S. cerevisiae deletion strains, locus YLL026W, active compounds read low 1.03 | S. cerevisiae deletion strains, locus YLL041C, strain sdh2, active compounds read low 1.01 | S. cerevisiae deletion strains, locus YLR027C, strain aat2, active compounds read low 1.03 | S. cerevisiae deletion strains, locus YLR039C, strain RIC1, active compounds read low 1.02 | S. cerevisiae deletion strains, locus YLR058C, strain SHM2, active compounds read low 1 | S. cerevisiae deletion strains, locus YLR102C, strain apc9, active compounds read low 0.993 | S. cerevisiae deletion strains, locus YLR113W, strain HOG1, active compounds read low 1.07 | S. cerevisiae deletion strains, locus YLR221C, strain rsa3, active compounds read low 0.97 | S. cerevisiae deletion strains, locus YLR258W, strain gsy2, active compounds read low 1.01 | S. cerevisiae deletion strains, locus YLR262C, strain YPT6 (second series), active compounds read low 1.04 | S. cerevisiae deletion strains, locus YLR262C, strain YPT6, active compounds read low 1.05 | S. cerevisiae deletion strains, locus YLR268W, strain sec22, active compounds read low 1.02 | S. cerevisiae deletion strains, locus YLR320W, strain mms22, active compounds read low 1 | S. cerevisiae deletion strains, locus YLR330W, strain CHS5, active compounds read low 0.994 | S. cerevisiae deletion strains, locus YLR342W, strain FKS1 (second series), active compounds read low 0.973 | S. cerevisiae deletion strains, locus YLR342W, strain FKS1, active compounds read low 1.03 | S. cerevisiae deletion strains, locus YLR357W, strain rsc2, active compounds read low 1 | S. cerevisiae deletion strains, locus YLR370C, strain arc18, active compounds read low 1.02 | S. cerevisiae deletion strains, locus YLR371W, strain rom2, active compounds read low 0.993 | S. cerevisiae deletion strains, locus YLR384C, strain iki3, active compounds read low 0.998 | S. cerevisiae deletion strains, locus YLR418C, strain cdc73, active compounds read low 1.02 | S. cerevisiae deletion strains, locus YML016C, strain PPZ1, active compounds read low 0.991 | S. cerevisiae deletion strains, locus YML032C, strain rad52, active compounds read low 0.981 | S. cerevisiae deletion strains, locus YML120C, strain ndi1, active compounds read low 1.04 | S. cerevisiae deletion strains, locus YML124C, strain tub3, active compounds read low 0.992 | S. cerevisiae deletion strains, locus YMR058W, strain fet3, active compounds read low 1.03 | S. cerevisiae deletion strains, locus YMR078C, strain ctf18, active compounds read low 0.985 | S. cerevisiae deletion strains, locus YMR125W, strain sto1, active compounds read low 1.01 | S. cerevisiae deletion strains, locus YMR129W, active compounds read low 1.01 | S. cerevisiae deletion strains, locus YMR205C, strain PFK2, active compounds read low 1.04 | S. cerevisiae deletion strains, locus YMR223W, strain ubp8, active compounds read low 0.988 | S. cerevisiae deletion strains, locus YMR231W, strain pep5, active compounds read low 1 | S. cerevisiae deletion strains, locus YMR263W, strain SAP30, active compounds read low 1.04 | S. cerevisiae deletion strains, locus YMR307W, strain GAS1, active compounds read low 0.96 | S. cerevisiae deletion strains, locus YNL067W, strain RPL9B, active compounds read low 1.05 | S. cerevisiae deletion strains, locus YNL071W, strain lat1, active compounds read low 1 | S. cerevisiae deletion strains, locus YNL128W, strain TEP1, active compounds read low 1.03 | S. cerevisiae deletion strains, locus YNL153C, strain GIM3, active compounds read low 1.01 | S. cerevisiae deletion strains, locus YNL183C, strain NPR1, active compounds read low 0.994 | S. cerevisiae deletion strains, locus YNL209W, strain ssb2, active compounds read low 1 | S. cerevisiae deletion strains, locus YNL233W, strain BNI4, active compounds read low 1.01 | S. cerevisiae deletion strains, locus YNL248C, strain rpa49, active compounds read low 0.991 | S. cerevisiae deletion strains, locus YNL250W, strain rad50, active compounds read low 1.01 | S. cerevisiae deletion strains, locus YNL271C, strain bni1, active compounds read low 1 | S. cerevisiae deletion strains, locus YNL298W, strain CLA4, active compounds read low 0.992 | S. cerevisiae deletion strains, locus YNL307C, strain MCK1, active compounds read low 0.985 | S. cerevisiae deletion strains, locus YNL322C, strain KRE1 (second series), active compounds read low 1.02 | S. cerevisiae deletion strains, locus YNL322C, strain KRE1, active compounds read low 1.01 | S. cerevisiae deletion strains, locus YNR049C, strain mso1, active compounds read low 1.01 | S. cerevisiae deletion strains, locus YNR052C, strain pop2, active compounds read low 0.984 | S. cerevisiae deletion strains, locus YOL006C, strain TOP1, active compounds read low 1.09 | S. cerevisiae deletion strains, locus YOL012C, strain htz1 0.782 | S. cerevisiae deletion strains, locus YOL147C, strain pex11, active compounds read low 0.996 | S. cerevisiae deletion strains, locus YOR001W, strain rrp6, active compounds read low 1.02 | S. cerevisiae deletion strains, locus YOR061W, strain CKA2, active compounds read low 1 | S. cerevisiae deletion strains, locus YOR069W, strain VPS5, active compounds read low 0.992 | S. cerevisiae deletion strains, locus YOR070C, strain gyp1, active compounds read low 1 | S. cerevisiae deletion strains, locus YOR080W, strain dia2, active compounds read low 1.02 | S. cerevisiae deletion strains, locus YOR083W, strain WHI5, active compounds read low 1.02 | S. cerevisiae deletion strains, locus YOR106W, strain vam3, active compounds read low 1.05 | S. cerevisiae deletion strains, locus YOR136W, strain idh2, active compounds read low 0.988 | S. cerevisiae deletion strains, locus YOR144C, strain elg1, active compounds read low 0.989 | S. cerevisiae deletion strains, locus YOR184W, strain ser1, active compounds read low 1 | S. cerevisiae deletion strains, locus YOR231W, strain MKK1, active compounds read low 1.04 | S. cerevisiae deletion strains, locus YOR265W, strain rbl2, active compounds read low 1.01 | S. cerevisiae deletion strains, locus YOR270C, strain vph1, active compounds read low 1 | S. cerevisiae deletion strains, locus YOR290C, strain snf2, active compounds read low 0.969 | S. cerevisiae deletion strains, locus YOR316C, strain cot1, active compounds read low 0.988 | S. cerevisiae deletion strains, locus YPL051W, strain arl3, active compounds read low 1.01 | S. cerevisiae deletion strains, locus YPL055C, strain LGE1, active compounds read low 1.07 | S. cerevisiae deletion strains, locus YPL078C, strain atp4, active compounds read low 1.06 | S. cerevisiae deletion strains, locus YPL106C, strain sse1, active compounds read low 1.04 | S. cerevisiae deletion strains, locus YPL240C, strain hsp82, active compounds read low 1.01 | S. cerevisiae deletion strains, locus YPL241C, strain CIN2, active compounds read low 1 | S. cerevisiae deletion strains, locus YPL256C, strain CLN2, active compounds read low 1.04 | S. cerevisiae deletion strains, locus YPR119W, strain clb2, active compounds read low 1 | S. cerevisiae deletion strains, locus YPR141C, strain kar3, active compounds read low 0.993 | S. cerevisiae deletion strains, locus YPR163C, strain tif3, active compounds read low 0.994 | S. cerevisiae deletion strains, locus YPR167C, strain met16, active compounds read low 0.995 | S. cerevisiae deletion strains, strain wtn01, active compounds read low 0.999 | S. cerevisiae strains, strain wild type, active compounds read low 1.03
